MCF10A rerep = inducers of DNA re-replication in MCF 10A breast cells; MCF 10A DNA re-replication, Hoechst nuclear intensity, 48 h; Potency, µM (highest dose often 46.1 µM), inactives show at the top dose activity, positive = re-replication, most hits filed as activators; hit rate 2.9% among 350,000; AID 624296; also: % of control where 0% means no effect; nearly all actives have a fitted effect of over 50% in size
SW480 rerep = DNA re-replication induction in SW480 cells; SW480 DNA re-replication, Hoechst DNA content imaging, 48 h; Potency, µM (highest dose often 46.1 µM), without a hit: at the highest dose re-replication activation, usual class: activators; hit rate 1.8% among 340,000; also: % of control where 0% means no effect; nearly all actives have a fitted effect of over 55% in size
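250 cells/well; 23 nL cpd via pin tool; 48 hr, 37 C, 5% CO2; Hoechst 40 min; imager read of total nuclear intensity, ex 405/em 500-530 nm.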
Gal4-VP16 FLuc = Gal4-VP16 reporter inhibition counter-screen. Potency, µM (titrated, usually from 53.6 µM), for the others: top-dose activity, negative = inhibition, usual class: inhibitors. AID 2546. Drosophila S2 Gal4-VP16 UAS-luciferase, luminescence, 20 h. hit rate 3.5% among 310,000;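 also: Gal4-VP16 expression switched on by copper sulfate through the metallothionein promoter; % is scaled to controls: 0 for no effect and ±100 for the full control effect; nearly all actives have a fitted effect of over 50% in size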
RORg inh = blocks mouse ROR gamma transcriptional activity; Drosophila S2 Gal4-RORgamma UAS-luciferase reporter, 20 h; Potency, µM (highest dose often 53.6 µM), inactives show at the highest dose activity change, negative = inhibition, actives largely listed as inhibitors; hit rate 5.4% among 310,000; AID 2551; also: % is scaled to controls: 0 for no effect and ±100 for the full control effect; nearly all actives have a fitted effect of over 60% in size
Target sequence (P51450 whole entry, looked up, the tested form may be a part): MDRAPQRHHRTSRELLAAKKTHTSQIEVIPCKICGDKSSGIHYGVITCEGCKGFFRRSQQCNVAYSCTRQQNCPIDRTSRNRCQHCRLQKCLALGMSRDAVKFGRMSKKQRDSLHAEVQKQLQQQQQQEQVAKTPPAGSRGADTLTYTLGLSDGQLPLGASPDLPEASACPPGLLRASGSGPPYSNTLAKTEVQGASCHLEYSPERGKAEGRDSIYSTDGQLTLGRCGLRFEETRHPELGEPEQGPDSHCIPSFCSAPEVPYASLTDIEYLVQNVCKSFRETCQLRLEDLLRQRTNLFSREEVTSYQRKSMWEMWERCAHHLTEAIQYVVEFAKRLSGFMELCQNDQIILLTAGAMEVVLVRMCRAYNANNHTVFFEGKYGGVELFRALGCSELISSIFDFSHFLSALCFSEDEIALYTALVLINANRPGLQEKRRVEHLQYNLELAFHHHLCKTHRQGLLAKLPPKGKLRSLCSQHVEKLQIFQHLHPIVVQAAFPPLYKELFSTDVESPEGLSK
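Drosophila S2 cells stably expressing Gal4-DBD/mouse RORγ fusion under metallothionein promoter plus UAS-luciferase; compound 1 h, then 700 uM CuSO4 induction for 20 h at ambient temperature; inhibition read as reduced luminescence.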
ELG1 repair inh = ELG1-dependent DNA repair inhibition; HEK293T ELG1-luciferase reporter, luminescence, 16 h; DNA damage induced by 5-fluorouridine; Potency, µM (titrated, usually from 46.1 µM), for inactives: at the highest dose activity change, negative = inhibition, usual class: inhibitors; hit rate 2.3% among 330,000; also: % is scaled to controls: 0 for no effect and ±100 for the full control effect; nearly all actives have a fitted effect of over 55% in size
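Step one: seed 2,000 cells per well. Step two: pin-transfer compound or DMSO alongside 5-fluorouridine. Step three: incubate 16 hr, 37 °C, 5% CO2. Step four: add ONE-Glo, wait 30 min, read luminescence.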
The depositor's hits bear a star; ? = inconclusive; . = no result shown; ! = not confirmed by another sample; [ ] = another dose, or the depositor's remark. Shown are actives, neighbours in structure and some others; about 10% of the full set was active somewhere. Calls follow the shape of the dose curve; as a rule, active = well fitted curve in the direction sought with a large enough effect; inconclusive = small, poorly fitted or top-dose-only effect, or another doubt; inactive = no such curve, though single readings can be large; an effect the other way counts as inactive or inconclusive. Potency is read from the fitted curve at half-maximal effect.

SMILES | MCF10A rerep | SW480 rerep | Gal4-VP16 FLuc | RORg inh | ELG1 repair inh
O=c1[nH][nH]c(C(F)(F)F)c1C=Nc1ccccc1 | 9% | -16% | -6% | -11% | 9%
Cc1ccc(Nc2nc(N)c([N+](=O)[O-])c(N3CCC(C)CC3)n2)cc1C | 0% | ? | -2% | 2% | ?
CSc1nc2ccccc2n1Cc1c(Cl)cccc1Cl | ? | -1% | 19% | ? | -3%
c1ccc(-n2nnnc2-c2cccc3ccccc23)cc1 | 23µM* | 5.8µM* | . | . | .
CCOc1cc(N2CCOCC2)c(OCC)cc1NS(=O)(=O)c1ccc(Cl)s1 | 6.3µM* | 18µM* | -6% | -33% | 19%
Cc1ccc(C)c(Oc2ncnc(N)c2[N+](=O)[O-])c1 | 5% | -1% | 4% | 16% | ?
CCn1c2ccccc2c2nnc(NN)nc21 | 24% | ? | 1% | ? | ?
O=C(NC(=S)Nc1ccccc1N1CCCCC1)c1ccc(F)cc1Cl | 25% | 2% | 3.2µM* | 4.5µM* | 0%
CC(C)OCCCNC(=O)c1ccc(Br)cc1 | -2% | -8% | ? | 9% | ?
Cc1sc2nc(SCc3ccc(C(=O)O)cc3)n(Cc3ccco3)c(=O)c2c1C | -3% | -14% | -19% | 8% | ?
COCCNC(=S)N/N=C(\C)c1ccccc1F | -50% | -11% | 20µM* | 3.5µM* | 5%
Oc1[nH]c2c(Cl)cc(Cl)cc2c1N=NC(=S)NCC1CCCO1 (configuration not stated) | 17% | 3% | 1.1µM* | 1.3µM* | ?
Cc1ccc(N2NC(=O)/C(=C\c3cc4c(cc3[N+](=O)[O-])OCO4)C2=O)cc1C | 18µM* | 0% | ? | -117% | ?
Cc1ccc(-c2cc(-c3ccccc3)nc(N/N=C/c3cccnc3)n2)cc1 | 9.2µM* | ? | . | . | .
CN(C)Cc1ccccc1COc1ccccc1 | -2% | 9% | -8% | -4% | 12%
O=C(c1ccco1)N1N=C(c2ccc(Br)cc2)CC1c1ccco1 (configuration not stated) | 1% | -45% | . | . | 11µM*
Cc1cccc(NC(=S)NCc2cccs2)c1 | 5% | -10% | ? | 6.3µM* | -6%
Cc1ccc(C(=O)NNC(=O)CNc2cccc(Cl)c2)cc1 | 16% | -32% | 5% | 7% | 6%
O=C(N=Nc1c(O)[nH]c2ccccc12)c1cccc(S(=O)(=O)Nc2ccccc2Cl)c1 | 1% | -85% | 8% | -13% | 13%
COc1ccc(-n2c(SCC(=O)Nc3sc4c(c3C#N)CCCC4)nnc2-c2ccccc2OC)cc1 | -1% | -7% | 14% | 18% | 26µM*
CC(=O)c1ccc(Sc2nnnn2-c2ccccc2)c([N+](=O)[O-])c1 | ? | ? | 11µM* | 8.9µM* | -11%
Cc1cc(SCC(=O)N/N=C/c2ccc(O)cc2O)nc2ccccc12 | 18% | 12µM* | ? | -41% | 2%
COc1ccc(OC)c(NC(=O)COC(=O)c2ccc(OC)c(S(=O)(=O)N3CCOCC3)c2)c1 | 12% | -1% | . | . | ?
Cc1nn(-c2ccccc2)c(C)c1NC(=O)COC(=O)CCCOc1ccccc1 | -7% | 51% | . | . | -2%
CCCCNC(=S)Nc1cccc2cnccc12 | 13% | -13% | -4% | -37% | ?
SMILES | MCF10A rerep | SW480 rerep | Gal4-VP16 FLuc | RORg inh | ELG1 repair inh
COc1ccc2c(c1)/C(=N/N1C(=O)c3ccccc3C1=O)C(=O)N2 | . | . | -5%[10 µM] | 20% | -18%
Cc1sc2nc(CN3CCC(C)CC3)nc(Cl)c2c1C | 15% | 19% | 4% | 18µM* | 1%
CC(=O)Nc1ccc(C2=NN(c3ccccc3)C(c3cccs3)C2)cc1 (configuration not stated) | ? | 12µM* | ? | -45% | -2%
CCOc1ccc(NC(=S)N2CCCN(Cc3cccc(Cl)c3)C2)cc1 | ? | ? | 5% | ? | -6%
O=[N+]([O-])c1ccc(Sc2ncccn2)c([N+](=O)[O-])c1 | 18µM* | ? | ? | 7.9µM* | ?
Cc1nc2ccccc2n1-c1ccccc1 | 1% | -5% | -12% | 0% | -13%
CCN(C(=O)c1c(-c2ccccc2Cl)noc1C)C1CCCCC1 | 13% | -6% | 4% | -5% | -10%
Cc1cc(S(=O)(=O)NCc2ccncc2)c(C)cc1Br | -2% | -1% | 10µM* | -25% | ?
CN=c1scc(-c2ccc([N+](=O)[O-])cc2)n1/N=C/c1ccco1 | -8% | -3% | 3% | -21% | ?
Cc1ccc(-n2nc(C)c3c(C)c(CCC(=O)Nc4ccc(CN5CCCC5)cc4)c(C)nc32)cc1 | 26µM* | ? | -25% | ? | 12%
C[C@@H](NC(=O)c1nc[nH]c1C(=O)NCC(=O)OCc1ccccc1)c1ccccc1 | 5% | 1% | ? | 8.9µM* | -23%
COc1ccc(C)cc1NS(=O)(=O)c1ccccc1 | 1% | 2% | . | . | .
O=C(N/N=C/c1ccco1)C1CC(=O)N(c2ccccc2)C1 (configuration not stated) | 5% | -7% | -6% | -5% | 6%
O=[N+]([O-])c1ccc(N/N=C/c2sc(N3CCOCC3)nc2-c2ccccc2)c(S(=O)(=O)Nc2ccc(Cl)cc2)c1 | ? | 10µM* | 3.2µM* | ? | ?
O=C(CCCCC(=O)NN=Cc1ccccc1O)NN=Cc1ccccc1O | ? | 1.5µM* | . | . | .
O=C(Cc1ccc(F)cc1)Nc1nnc(-c2ccc(F)cc2)o1 | 2% | ? | 1.4µM* | ? | ?
O=[N+]([O-])c1ccc(C23CC4CC(CC(O)(C4)C2)C3)cc1 | . | . | ? | -1% | ?
COc1ccc(-c2cc(C(=O)OCC(=O)c3ccc(C)c([N+](=O)[O-])c3)c3ccccc3n2)cc1 | 0% | 11% | ? | 1% | ?
CC(C)C[C@H](NC(=O)[C@@H](Cc1c[nH]c2ccccc12)NC(=O)[C@H](Cc1ccc(O)cc1)NC(=O)[C@H](CO)NC(=O)[C@H](Cc1c[nH]c2ccccc12)NC(=O)[C@H](Cc1cnc[nH]1)NC(=O)[C@@H]1CCC(=O)N1)C(=O)N[C@@H](CCCN=C(N)N)C(=O)N1CCC[C@H]1C(=O)NCC(N)=O | . | . | -9% | 21% | .
CN(C)c1ccc(C(=C2C=CC(=[N+](C)C)C=C2)c2ccc(N(C)C)cc2)cc1 | 3% | ? | 1.6µM*! | 1.1µM* | .
CC(C)=NO[C@@H](C)c1cc(-c2c(C)cc(C)cc2C)no1 | . | . | -7%[10 µM] | 10%[10 µM] | .
CCOC(=O)c1ccc(Nc2nc(C(=O)OCC)nc3ccccc23)cc1 | ? | -1% | -27% | -30% | ?
Cc1ccc(C)c(-n2ccnc2SCC(=O)Nc2cccc(S(=O)(=O)NC3=NCCC3)c2)c1 | -1% | -46% | . | . | -12%
COCCCNC(=S)NNC(=S)Nc1cccc(Cl)c1 | 8% | 23% | 6% | -29% | -29%
CN(C)c1ccc(C#Cc2ccc3cc(CCO)oc(=O)c3c2)cc1 | 12µM* | ? | . | . | ?

Bioassay records from PubChem BioAssay.
